Screens: PubChem, National Center for Advancing Translational Sciences (NCATS)
The list is not random: actives were taken first. Their share in the collection is about 2.4%.
Nrf2 ARE act = Nrf2 pathway activation | AREc32 ARE-luciferase reporter (MCF7-derived line), luminescence, 24 h | Potency, µM (top dose mostly 46.1 µM), without a hit: top-dose activation, hits mostly activators | actives 0.31% (n = 410,000) | AID 624171; note: % of control where 0% means no effect; nearly all actives have a fitted effect of over 65% in size
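ARE-driven firefly luciferase activity in AREc32 cells measured after a 24 hr compound exposure at 37 deg C, using Steady-Glo reagent and a 30 min room-temperature hold.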
Nrf2 inh = inhibitors of Nrf2 signaling; A549 ARE-Fluc reporter, luciferase luminescence, 18-24 h; Potency, µM (doses to about 46 µM), without a hit: at the top dose activity change, negative = inhibition, actives largely listed as inhibitors; actives 2.1% (n = 360,000); AID 504444; note: % is set by controls: 0 for no effect and ±100 for the full control effect; nearly all actives have a fitted effect of over 60% in size
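Reporter: ARE-Fluc in A549. Exposure: 18-24 h, 37 °C, 5% CO2, 5% FBS OPTI-MEM. Readouts: fluorescent cytotoxicity (CellTiter-Fluor), then luminescent Nrf2 signal after BugLite.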
Epigenetic reg = derepresses silenced GFP reporter in murine cells. murine LDR cells, GFP reporter derepression, 30 h. actives 0.2% (n = 280,000). AID 1865. Potency, µM (top dose mostly 53.9 µM), for inactives: top-dose GFP activation, hits mostly activators; note: % of control where 0% means no effect; nearly all actives have a fitted effect of over 60% in size
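Murine LDR cells bearing a silenced CMV-driven GFP reporter were exposed to compound for 30 h at 37 C. After PBS washes, GFP-positive cells (20-120 um objects) counted by laser-scanning microplate cytometry.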
A549 viability = A549 cytotoxicity, counter-screen for Nrf2 inhibitors | actives 0.16% (n = 390,000) | AID 504648 | A549 ARE-Fluc cells, CellTiter-Fluor viability, 18-24 h | Potency, µM (titrated, usually from 46 µM), for the others: at the top dose activity change, negative = cytotoxicity, hits mostly inhibitors; note: % is set by controls: 0 for no effect and ±100 for the full control effect
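Cytotoxicity counterscreen: CellTiter-Fluor fluorescence was measured in A549 ARE_Fluc cells after 18-24 h of compound exposure in a concentration series. The subsequent BugLite luminescent read reports ARE-luciferase activity.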
PINK1 modulator = modulators of PINK1 expression | actives 0.2% (n = 410,000) | PINK1 immunofluorescence, high-content cytometry, 24 h | Potency, µM (highest dose often 76.6 µM), for the others: top-dose activation (PINK1 increase), usual class: activators; active = well fitted activation curve with a large enough effect; inconclusive = small, poorly fitted or top-dose-only effect; cell line not stated here; note: % of control where 0% means no effect; nearly all actives have a fitted effect of over 65% in size
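PINK1 protein, normally rapidly degraded, was detected by immunofluorescence after 24 hour compound treatment of a stable cell line. Titration data (5 concentrations) came from laser-scanning cytometry, with CCCP-treated wells as controls.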
The depositor's hits bear a star; ? = inconclusive; nt = not tested or not shown; [ ] = dose if it differs, or a comment. Unless noted, calls come from the whole dose curve; as a rule, active = well fitted curve in the direction sought with a large enough effect; inconclusive = small, poorly fitted or top-dose-only effect, or another doubt; inactive = no such curve, though single readings can be large; an effect the other way counts as inactive or inconclusive. Potency is the fitted concentration of half-maximal effect.

SMILES	Nrf2 ARE act	Nrf2 inh	Epigenetic reg	A549 viability	PINK1 modulator
COc1ccc(-c2c[n+]3c(n2-c2ccccc2)CCCCC3)cc1	0%	?	0%	-11%	0%
Cc1ccc(-n2ccn(CC(=O)c3ccc(F)cc3)c(=O)c2=O)cc1C	4%	6%	0%	4%	0%
CC(C)(C)OC(=O)CNC(=O)c1nc[nH]c1C(=O)NCc1ccc(CNC(=O)OC(C)(C)C)cc1	4%	-29%	nt	2%	1%
CC(=O)c1ccc(OCC(=O)NC2CCCCCC2)cc1	1%	16%	nt	6%	-1%
COc1cc2c(cc1OC)CN(C(=O)[C@@H]1C[C@H](NCc3cn(C)c4ccccc34)CN1C1Cc3ccccc3C1)CC2	nt	nt	nt	nt	6%
Cc1ccc2nc(-c3cccc(-c4nc5ccc(C)cc5o4)n3)oc2c1	nt	5%	nt	-1%	0%
Cc1cc(C(=O)Cn2nnc(-c3ccc(Cl)cc3)n2)c(C)n1CC1CCCO1 (stereo unspecified)	0%	13µM*	-1%	-9%	nt
COc1ccc(-c2ccnc(-n3ncc(C(=O)NC(C)(C)CO)c3C3CC3)n2)cc1F	nt	nt	nt	nt	-1%
COc1ccc(Cc2nc(-c3ccc(-n4cccc4)cc3)no2)cc1	-1%	?	1%	7%	6%
Cc1cc(C)nc(SCC(=O)Nc2cccc(S(=O)(=O)N(C)C)c2)n1	4%	18µM*	0%	-5%	4%
CN(C)/C=C/c1oc2ccc(O)cc2c1[N+](=O)[O-]	7%	?	-1%	16µM*	5%
CCCN(CCC)C(=O)CC(c1ccccc1)c1cc(Br)ccc1O (stereo unspecified)	0%	16µM*	2%	?	2%[38.3 µM]
CC1CN(c2ncc(/C=N/NC(=O)c3ccccc3O)s2)CC(C)O1 (stereo unspecified)	0%	1%	2%	-1%	0%
CN(CCO)c1cc(N2CCC3(CC2)OCCO3)c2nonc2c1[N+](=O)[O-]	0%	-4%	0%	-18%	0%
COc1ccc(CN(Cc2ccccc2)C(=O)c2ccccc2)cc1COc1ccc(NC(C)=O)cc1	nt	23µM*	nt	-18%	nt
Cc1ccc(C(=O)Nc2ccc3oc(-c4ccccc4C)nc3c2)cc1	4%	6.5µM*	0%	-13%	12%
COc1cccc(Cn2nnc(C(=O)Nc3cc(C)ccc3C)c2N)c1	4%	16µM*	-1%	-4%	3%
O=C(Nc1ccccc1O)c1ccc(Cl)cc1	13µM*	?	-1%	0%	6%
CC(C)CNc1ncnc2c1cnn2Cc1ccccc1Cl	-2%	-3%	nt	10%	6%
COc1ccc(OC)c(C(C)NC(=S)NC2CCCCC2)c1 (stereo unspecified)	0%	18µM*	nt	0%	?
C=CCN1C(=O)/C(=C/c2ccc(OCC(=O)O)cc2)S/C1=N/c1nccs1	0%	21%	2%	-20%	2%
COc1ccccc1CN(C)CC(=O)Nc1ccccc1-c1ccccc1	3%	23µM*	0%	?	?
CN(C(=O)c1ccc(NC(=O)Cc2ccc(NC(=O)C3CCCN(C(=O)CCc4ccccc4)C3)cc2)cc1)C1CCCC1 (stereo unspecified)	4%	23µM*	nt	-6%	1%
CCCSc1nc2c(cnn2-c2ccc(C)cc2)c(=O)[nH]1	1%	18µM*	0%	-22%	1%
O=C(CN1CCN(S(=O)(=O)c2ccccc2F)CC1)Nc1ccccc1C(=O)c1ccccc1	4%	15µM*	0%	-12%	-2%
COC(=O)[C@@H]1CCCN1C(=O)c1c(OC)cc(=O)n2c1CCN(Cc1ccc(C)o1)CC2	nt	nt	nt	nt	0%
C=CC[C@H](CC(=O)N(CCO)Cc1ccccc1)C(=O)N[C@@H](COC(=O)[C@@H](CC=C)Cc1ccc(F)cc1)Cc1c[nH]c2ccccc12	-2%	18µM*	nt	?	4%
COCCCNc1ncnc2sc(C(=O)N3CCCCC3)c(C)c12	nt	nt	nt	nt	-1%
CC1=C(C(=O)OC2CCCCCC2)C(c2cccc(Cl)c2)CC(=O)N1 (stereo unspecified)	0%	16µM*	1%	1%	3%
